From PubChem BioAssay come the findings set out here.

A short description of experiment [1]: binders of probe aFSTL3 on microarray, primary screen, stem cell growth factor project, biochemical, small-molecule microarray, fluorescence 635/667 (AID 1064).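 Further: measures binding of the biotinylated anti-FSTL3 antibody to printed compounds.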 Particulars: higher = more signal.
Experiment [2] in a line: binders from COS7 lysate, DM2A8 probe, primary screen, torsin A project, cell lysate, small-molecule microarray, fluorescence 635/667 (AID 1065). Particulars: higher = more signal, COS7 lysate expressing mutant human TOR1A.
Experiment [3] can be described thus: binders of probe aFGF2 on microarray, primary screen, stem cell growth factor project, biochemical, small-molecule microarray, fluorescence 635/667 (AID 1067).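 Further: measures binding of biotinylated aFGF2 protein to printed compounds on slides; z-score merges feature fluorescence and signal-to-noise across triplicate slides.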 To be noted: higher = more signal.
A short description of experiment [4]: binders of probe aFGF10 on microarray, primary screen, stem cell growth factor project, biochemical, small-molecule microarray, fluorescence 635/667 (AID 1071).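 Further: score merges 667 nm spot intensity and signal to noise from triplicate slides.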 Particulars: higher = more signal.
Experiment [5] deals with Neurogenic locus notch homolog protein 2 (Homo sapiens) (UniProt Q04721). Nature of the experiment: Notch2 binders on small-molecule microarrays, primary screen, biochemical, small-molecule microarray, 635 nm fluorescence, stem cell growth factors (AID 1073). To be noted: Notch2 binding, higher = more signal.
Sequence of Neurogenic locus notch homolog protein 2 (Homo sapiens) (Q04721 whole entry, looked up, canonical isoform): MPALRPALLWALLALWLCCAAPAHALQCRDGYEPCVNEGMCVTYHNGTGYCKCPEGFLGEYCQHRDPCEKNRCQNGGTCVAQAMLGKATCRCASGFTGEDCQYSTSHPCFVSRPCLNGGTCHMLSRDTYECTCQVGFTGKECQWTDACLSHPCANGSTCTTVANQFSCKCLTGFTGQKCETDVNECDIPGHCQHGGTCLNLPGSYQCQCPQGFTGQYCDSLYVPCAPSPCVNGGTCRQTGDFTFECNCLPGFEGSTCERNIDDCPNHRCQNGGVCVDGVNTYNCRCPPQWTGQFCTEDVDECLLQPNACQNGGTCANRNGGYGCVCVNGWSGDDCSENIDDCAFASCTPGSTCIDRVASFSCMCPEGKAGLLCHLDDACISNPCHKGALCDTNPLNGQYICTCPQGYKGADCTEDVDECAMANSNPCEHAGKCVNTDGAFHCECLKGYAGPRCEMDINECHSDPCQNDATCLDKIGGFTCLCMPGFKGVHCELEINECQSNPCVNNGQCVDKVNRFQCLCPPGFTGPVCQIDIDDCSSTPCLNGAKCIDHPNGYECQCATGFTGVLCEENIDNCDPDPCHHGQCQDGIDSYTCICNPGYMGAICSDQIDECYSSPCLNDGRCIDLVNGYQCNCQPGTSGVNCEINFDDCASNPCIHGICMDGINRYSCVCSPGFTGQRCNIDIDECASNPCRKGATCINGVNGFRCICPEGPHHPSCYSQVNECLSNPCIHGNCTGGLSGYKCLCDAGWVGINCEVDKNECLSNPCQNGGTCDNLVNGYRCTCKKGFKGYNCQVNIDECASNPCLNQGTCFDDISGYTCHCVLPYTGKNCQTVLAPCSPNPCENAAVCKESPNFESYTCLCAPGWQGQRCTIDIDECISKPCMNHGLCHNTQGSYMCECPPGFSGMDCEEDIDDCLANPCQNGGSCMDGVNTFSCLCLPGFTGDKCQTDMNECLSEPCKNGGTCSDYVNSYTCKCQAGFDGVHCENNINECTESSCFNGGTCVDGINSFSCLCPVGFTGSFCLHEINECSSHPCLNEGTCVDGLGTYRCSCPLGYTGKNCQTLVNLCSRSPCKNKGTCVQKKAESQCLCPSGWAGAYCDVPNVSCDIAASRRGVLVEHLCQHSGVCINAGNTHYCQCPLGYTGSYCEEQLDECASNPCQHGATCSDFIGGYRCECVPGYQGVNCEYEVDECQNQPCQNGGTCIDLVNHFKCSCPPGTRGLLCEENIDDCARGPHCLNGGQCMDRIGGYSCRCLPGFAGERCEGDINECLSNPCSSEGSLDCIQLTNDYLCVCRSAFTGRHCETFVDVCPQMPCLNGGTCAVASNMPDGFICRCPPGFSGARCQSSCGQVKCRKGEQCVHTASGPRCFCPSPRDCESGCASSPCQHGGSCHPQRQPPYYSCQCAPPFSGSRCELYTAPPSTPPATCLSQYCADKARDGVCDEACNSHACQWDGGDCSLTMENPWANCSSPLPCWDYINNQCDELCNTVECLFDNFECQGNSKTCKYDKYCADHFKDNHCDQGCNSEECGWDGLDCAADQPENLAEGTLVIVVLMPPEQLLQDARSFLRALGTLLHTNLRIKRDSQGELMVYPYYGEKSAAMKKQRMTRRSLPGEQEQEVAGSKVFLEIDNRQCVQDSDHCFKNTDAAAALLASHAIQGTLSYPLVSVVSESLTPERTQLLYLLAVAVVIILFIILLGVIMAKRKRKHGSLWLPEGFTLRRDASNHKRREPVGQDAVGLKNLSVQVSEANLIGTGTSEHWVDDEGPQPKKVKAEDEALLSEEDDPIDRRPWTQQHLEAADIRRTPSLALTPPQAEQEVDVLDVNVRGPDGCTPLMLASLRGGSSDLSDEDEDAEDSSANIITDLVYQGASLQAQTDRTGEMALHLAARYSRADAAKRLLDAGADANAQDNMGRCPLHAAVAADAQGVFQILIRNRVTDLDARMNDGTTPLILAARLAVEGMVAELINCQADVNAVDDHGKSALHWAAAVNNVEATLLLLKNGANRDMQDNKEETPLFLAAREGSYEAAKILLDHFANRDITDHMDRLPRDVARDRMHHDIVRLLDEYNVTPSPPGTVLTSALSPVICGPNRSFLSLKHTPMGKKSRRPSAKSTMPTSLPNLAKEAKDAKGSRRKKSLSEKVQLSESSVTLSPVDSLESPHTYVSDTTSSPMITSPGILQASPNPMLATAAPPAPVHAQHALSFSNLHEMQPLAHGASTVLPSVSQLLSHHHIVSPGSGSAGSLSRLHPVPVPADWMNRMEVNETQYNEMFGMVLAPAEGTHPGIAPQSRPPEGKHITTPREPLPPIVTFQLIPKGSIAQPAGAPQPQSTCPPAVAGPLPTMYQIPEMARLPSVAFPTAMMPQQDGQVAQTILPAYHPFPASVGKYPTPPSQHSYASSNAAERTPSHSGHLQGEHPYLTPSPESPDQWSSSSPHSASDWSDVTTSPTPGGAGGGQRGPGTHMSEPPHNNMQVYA
Experiment [6] deals with Pro-neuregulin-1, membrane-bound isoform (Homo sapiens) (UniProt Q02297). Nature of the experiment: NRG1 binders on small-molecule microarrays, primary screen, psychiatric disease protein project, biochemical, small-molecule microarray, fluorescence 635/667 (AID 1075).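 Further: score combines 667 nm spot fluorescence with signal to noise.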 To be noted: NRG1 binding, 635 nm fluorescence, higher = more signal.
Sequence of Pro-neuregulin-1, membrane-bound isoform (Homo sapiens) (Q02297 whole entry, looked up, the tested form may be a part, canonical isoform): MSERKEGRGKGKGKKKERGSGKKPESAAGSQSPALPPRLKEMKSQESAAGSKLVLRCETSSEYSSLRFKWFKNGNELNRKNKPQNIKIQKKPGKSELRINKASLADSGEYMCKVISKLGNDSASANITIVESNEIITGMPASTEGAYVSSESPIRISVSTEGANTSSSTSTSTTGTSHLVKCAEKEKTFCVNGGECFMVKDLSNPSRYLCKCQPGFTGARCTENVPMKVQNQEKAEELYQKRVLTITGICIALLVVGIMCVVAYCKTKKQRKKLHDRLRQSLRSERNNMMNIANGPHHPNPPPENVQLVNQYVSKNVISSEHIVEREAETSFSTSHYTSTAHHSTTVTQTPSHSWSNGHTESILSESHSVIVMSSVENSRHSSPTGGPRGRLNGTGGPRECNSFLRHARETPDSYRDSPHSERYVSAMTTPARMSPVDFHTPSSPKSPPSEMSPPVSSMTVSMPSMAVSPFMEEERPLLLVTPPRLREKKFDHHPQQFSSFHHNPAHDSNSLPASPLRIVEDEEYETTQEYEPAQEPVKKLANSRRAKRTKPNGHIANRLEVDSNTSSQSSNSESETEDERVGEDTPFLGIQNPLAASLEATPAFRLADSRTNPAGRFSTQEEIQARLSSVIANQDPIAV
Experiment [7] relates to Neuregulin-1 EGF-like domain. The experiment in a line: binders of neuregulin-1 EGF-like domain, primary screen, biochemical, small-molecule microarray, 635 nm fluorescence (AID 1081).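 Further: binding of the protein to compounds printed on small-molecule microarray slides.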 Particulars: small-molecule microarray binding, higher = more signal.
Experiment [8] is described as follows: FRG1 promoter luciferase signal modulators, primary screen, FRG1 inhibition for FSHD, cell-based, C2C12 myotubes, firefly/Renilla luciferase, luminescence (AID 1084). Particulars: higher = more signal, called active from +8 up or from −8 down.
Experiment [9] can be described thus: binders of probe aFST on microarray, primary screen, stem cell growth factor project, biochemical, small-molecule microarray, fluorescence 635/667 (AID 1086).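 Further: score merges 667 nm fluorescence with signal-to-noise of each printed compound spot.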 Particulars: higher = more signal.
Experiment [10] is described as follows: binders of probe aHhip on microarray, primary screen, stem cell growth factor project, biochemical, small-molecule microarray, fluorescence 635/667 (AID 1087).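 Further: score merges spot fluorescence at 667nm with spot signal to noise ratio.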 Particulars: higher = more signal.

The source made the active and inactive calls.

`CCOC(=O)C[C@H]1[C@H](OC(=O)Cc2ccc3c(c2)OCO3)[C@@H](NC(=O)c2ccc(-c3ccccc3)cc2)c2cc(OCCCO)ccc2N1C(=O)c1ccc2ccccc2n1`: the composite z-score is -0.472 in experiment [1]; 0.783 in experiment [2]; -0.131 in [3]; 0.228 in experiment [4]; 0.399 in [5]; 0.281 in [6]. Moreover, the composite z-score in experiment [7] is 0.167; in [9], 0.0972; in experiment [10] it was -0.236. The z-score in [8] is -4.52 (inactive).
As for `COc1ccc(C(O)C2C=CC3C(=O)N(C)C(=O)C3N2N2CCCCC2)c2ccccc12` (stereo not given), the composite z-score was -0.226 in experiment [1]; 0.0595 in experiment [2]; 0.192 in experiment [3]; 0.988 in experiment [4]; 1.65 in [5]; 1.27 in [6]. Moreover, the composite z-score in [7] worked out at 1.07; in experiment [9] it was 0.858; in experiment [10], 0.176. Further, in experiment [8], the z-score is -0.292 (inactive).
Take `COc1cc2c(cc1OC)CN(C(=O)[C@@H]1[C@H]3C(=O)O[C@H](c4ccccc4)[C@H](c4ccccc4)N3[C@H](c3ccc(O)cc3)[C@@]13C(=O)Nc1ccc(C#CC4(O)CCCCCC4)cc13)CC2`: the composite z-score in experiment [1] was -1.38; in [2], 0.75; in experiment [3], -0.0197; in experiment [4] it was 0.763; in [5] it was 1.18; in [6], 1.73. Also, the values for the composite z-score in experiment [7], in experiment [9] and in [10] were 1.35, 0.0629 and -0.274, respectively. The z-score in experiment [8] is 0.651 (inactive).
On to `O=C(NCc1ccccc1)[C@@]1(CCS(=O)(=O)c2ccccc2)N=C(c2ccc(OCCCO)cc2)O[C@H]1c1ccccc1`, for which the composite z-score in experiment [1] was -0.0744; in experiment [2] it was 0.345; in [3], 0.115; in experiment [4], 0.488; in experiment [5], 1.56; in [6] it was 1.82. Further, the results for the composite z-score in [7], in experiment [9] and in [10] were 1.19, 1.6 and 0.0274, respectively. For the same molecule, in [8], the z-score is -2.73 (inactive).
For the molecule `CC(C)C(CO)N1C(=O)[C@@H]2[C@H]3C(=O)OCC=C[C@H]3OC23C=CCN(C(C)C)C(=O)[C@@H]13` (stereo not given in full), the composite z-score was -0.25 in experiment [1]; -0.615 in [2]; -0.187 in experiment [3]; -0.271 in experiment [4]; -0.142 in experiment [5]; 0.814 in [6]. The composite z-score in experiment [7] was -0.677; in experiment [9] it was -0.422; in experiment [10], -0.374. In experiment [8], the z-score is -0.724 (inactive).
In the case of `CC(C)C[C@@H]1NC(=O)[C@@H]2C[C@H](C(=O)NCCCCCN)[C@H](c3cccc(OCCO)c3)N2C1=O`, the composite z-score in experiment [1] was 0.235; in [2], -0.0087; in [3] it was 0.0465; in [4] it was 0.796; in experiment [5], 0.128; in experiment [6], 1.4. Besides, the values for the composite z-score in experiment [7], in experiment [9] and in [10] were 1.29, 0.393 and 0.28, respectively. The z-score in experiment [8] is -0.284 (inactive).
Consider `COC(=O)[C@@]1(Cc2ccccc2)[C@H]2c3cc(C(=O)N4CCCC4)n(CC4CC4)c3C[C@H]2CN1C(=O)c1ccccc1`, for which the composite z-score in experiment [1] was 0.963; in [2], 0.365; in experiment [3], 0.424; in experiment [4], 0.703; in experiment [5], 1.6; in experiment [6], 1.64. Further, the results for the composite z-score in experiment [7], in experiment [9] and in experiment [10] were 1.14, 2.15 and 0.337, respectively. Besides, the z-score in [8] was 0.692 (inactive).
Consider `O=C1c2ccccc2[C@](Cc2ccccc2I)(C(=O)NC2CC2)[C@H](c2ccc(CO)cc2)N1C1CCCCC1`, for which the composite z-score was -0.0129 in experiment [1]; 0.677 in experiment [2]; -0.0989 in experiment [3]; 0.418 in [4]; 1.48 in experiment [5]; 1.62 in experiment [6]. Moreover, the figures for the composite z-score in experiment [7], in experiment [9] and in [10] were 1.41, 1.37 and -0.926, respectively. The z-score in [8] was -4.4 (inactive).
Take `CCCCCCC#C[Si](O[C@H](c1ccccc1)c1cn([C@H](CO)Cc2ccccc2)nn1)(C(C)C)C(C)C`: the composite z-score was -0.206 in experiment [1]; 0.0423 in experiment [2]; -0.142 in [3]; 0.296 in experiment [4]; -0.39 in experiment [5]; -0.138 in [6]. The composite z-score in experiment [7] was 1; in experiment [9], -0.682; in experiment [10], -0.0324. Further, the z-score in experiment [8] was -0.334 (inactive).
For `COc1ccc(C(=O)Nc2ccc(CN3C(=O)[C@@]4(O[C@@H](CCO)[C@H]([Si](C)(C)c5ccc(OC)cc5)[C@H]4C)c4ccccc43)cc2)cc1`, the composite z-score in [1] was -0.0338; in [2], 0.623; in [3] it was -0.113; in experiment [4] it was 0.187; in [5] it was 0.912; in experiment [6], 1.22. In addition, the composite z-score is 1.1 in experiment [7], 0.25 in experiment [9] and -0.0645 in experiment [10]. Also, the z-score in experiment [8] is -3.12 (inactive).
For `CCOC(=O)C1=CCC(c2ccc(C)cc2)N(S(=O)(=O)c2ccc(C)cc2)C1` (stereo not given), the composite z-score was 0.464 in experiment [1]; -0.0577 in experiment [2]; -0.0499 in [3]; 0.101 in experiment [4]; 0.255 in experiment [5]; 0.38 in experiment [6]. Moreover, the results for the composite z-score in experiment [7], in experiment [9] and in [10] were 0.923, 0.261 and -0.0994, respectively. In addition, the z-score in experiment [8] was -4.43 (inactive).
With `O=C1OCCC/C=C\[C@H]2OC34C=CCN(CCN5CCOCC5)C(=O)[C@H]3N(CCCO)C(=O)[C@@H]4C12` (stereo not given in full), the composite z-score in experiment [1] is -0.0893; in experiment [2], 0.95; in [3], -0.168; in experiment [4], -1.07; in experiment [5], -0.793; in experiment [6] it was 1.47. The composite z-score in experiment [7] was 0.993; in experiment [9] it was -0.209; in experiment [10], -0.216. In addition, in [8], the z-score was 0.562 (inactive).
Consider `CC(C)(C)OC(=O)CC[C@]1(C(=O)NCC(O)CO)COC(c2ccc(OCCCO)cc2)=N1` (stereo not given in full), for which the composite z-score in [1] is 0.139; in experiment [2], -0.382; in [3], -0.0551; in experiment [4], -0.0211; in experiment [5], 1.13; in [6], 1.97. In addition, the composite z-score in experiment [7] is 1.21; in experiment [9], 1.24; in [10], -0.0645. In addition, the z-score in experiment [8] was 0.555 (inactive).
With `C=CCOC(=O)[C@H]1[C@@H]2C(=O)O[C@@H](c3ccccc3)[C@@H](c3ccccc3)N2[C@@H](c2ccc(OCCOC(=O)[C@@H]3C[C@@H]4C(=O)N5CCC[C@H]5C(=O)N4[C@@H]3c3cccc(OCCO)c3)cc2)[C@]12C(=O)Nc1ccccc12`, the composite z-score was found to be 0.0458 in experiment [1]; 0.629 in experiment [2]; 0.0584 in [3]; 0.808 in [4]; 0.761 in experiment [5]; 1.26 in experiment [6]. In addition, the composite z-score in experiment [7] amounted to 1.31; in experiment [9], 0.356; in experiment [10] it was 0.382. For the same molecule, the z-score in experiment [8] is 0.999 (inactive).
